Reference: PubChem BioAssay (NCATS)
Inconclusive results are not listed. Activity calls are given as the source filed them. Calls come from the whole dose curve; as a rule, active = well fitted curve in the direction sought with a large enough effect; inconclusive = small, poorly fitted or top-dose-only effect, or another doubt; inactive = no such curve, though single readings can be large; an effect the other way counts as inactive or inconclusive.

What was measured:
CRL-7250 = normal cell line; assay: Cytotoxic Profiling of Annotated Libraries Using Quantitative High-Throughput Screening (AID 1296008); conditions: Five cell lines viability, CellTiter-Glo ATP luminescence, 48-72 h; max response: hits give low values; note: nearly all actives have a fitted effect of over 60% in size; for max response: % is set by controls: 0 for no effect and ±100 for the full control effect
Outline: (§1)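 Cytotoxicity was measured as CellTiter-Glo ATP luminescence, read after 10 min at room temperature. Compound treatment of the cells lasted 48 or 72 hr at 37 degrees Celsius in a qHTS format.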

HEK293 = assay: as above; conditions: Five cell lines viability, CellTiter-Glo ATP luminescence, 48-72 h; max response: hits give low values
Outline: as §1

HaCat [1] = assay: as above; conditions: Five cell lines viability, CellTiter-Glo ATP luminescence, 48-72 h; max response: hits give low values
Outline: as §1

KB-3-1 = assay: as above; conditions: Five cell lines viability, CellTiter-Glo ATP luminescence, 48-72 h; max response: hits give low values
Outline: as §1

NIH3T3 [2] = assay: as above; conditions: Five cell lines viability, CellTiter-Glo ATP luminescence, 48-72 h; max response: hits give low values
Outline: as §1

HACAT [3] = assay: qHTS assay to identify novel small-molecules to repurpose for Merkel cell carcinoma treatment (AID 1296009); conditions: MCC and control cell lines, CellTiter-Glo viability, 72 h; at 44.8 µM (top of the series) unless noted; note: nearly all actives have a fitted effect of over 60% in size
Outline: (§2)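 72 hr, 37 degree celsius; NPC 8-pt / MIPE 11-pt dose response; compound pinned in DMSO; CellTiter-Glo, 10 min RT, luminescence; normalized to no-cell and DMSO controls.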

NIH3T3 [4] = assay: as above; conditions: MCC and control cell lines, CellTiter-Glo viability, 72 h; at 44.8 µM (top of the series) unless noted
Outline: as §2

C33A = assay: Primary qHTS to identify gynecologic anti-cancer compounds using libraries of approved drugs and bioactive compounds (AID 1345084); conditions: Gynecologic cancer cell panel viability, ATPlite luminescence, 48 h; series mostly up to 57.5 µM; note: % is set by controls: 0 for no effect and ±100 for the full control effect; nearly all actives have a fitted effect of over 55% in size
Outline: (§3)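 ATP-based viability (ATPlite), 1,000 cells/well, 16 h pre-incubation, 48 h compound at 37 C, 5% CO2, 15 min RT before read.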

CAOV3 = assay: as above; conditions: Gynecologic cancer cell panel viability, ATPlite luminescence, 48 h; series mostly up to 57.5 µM
Outline: as §3

CASKI = assay: as above; conditions: Gynecologic cancer cell panel viability, ATPlite luminescence, 48 h; series mostly up to 57.5 µM
Outline: as §3

Es-2 = assay: as above; conditions: Gynecologic cancer cell panel viability, ATPlite luminescence, 48 h; series mostly up to 57.5 µM
Outline: as §3

HeLa = assay: as above; conditions: Gynecologic cancer cell panel viability, ATPlite luminescence, 48 h; series mostly up to 57.5 µM
Outline: as §3

Hek293T = assay: as above; conditions: Gynecologic cancer cell panel viability, ATPlite luminescence, 48 h, control line for the selectivity index; series mostly up to 57.5 µM
Outline: as §3

JEG-3 = assay: as above; conditions: Gynecologic cancer cell panel viability, ATPlite luminescence, 48 h; series mostly up to 57.5 µM
Outline: as §3

OV90 = assay: as above; conditions: Gynecologic cancer cell panel viability, ATPlite luminescence, 48 h; series mostly up to 57.5 µM
Outline: as §3

Cc1c(Cc2ccc3ccccc3n2)c2cc(F)ccc2n1CC(=O)O
inactive: max response (CRL-7250) -9.45% | max response (HEK293) 0.378% | outcome (HaCat [1]) | max response (KB-3-1) 7.66% | outcome (NIH3T3 [2]) | outcome (HACAT [3]) | outcome (NIH3T3 [4]) | Potency (C33A) | Potency (CAOV3) | outcome (CASKI) | Potency (Es-2) | Potency (HeLa) | Potency (Hek293T) | Potency (JEG-3) | Potency (OV90)

CC1=C(CC/C(C)=C/C(=O)O)[C@@]2(C)CCCC(C)(C)C2CC1=O (stereo not given in full)
inactive: max response (CRL-7250) -7.55% | max response (HEK293) -5.92% | outcome (HaCat [1]) | outcome (KB-3-1) | outcome (NIH3T3 [2]) | outcome (HACAT [3]) | outcome (NIH3T3 [4]) | Potency (C33A) | Potency (CAOV3) | outcome (CASKI) | Potency (Es-2) | Potency (HeLa) | Potency (Hek293T) | Potency (JEG-3) | Potency (OV90)

CC(=O)/C=C/C1(O)C(C)=CC(=O)CC1(C)C (stereo not given)
inactive: max response (CRL-7250) -1.97% | max response (HEK293) -3.4% | outcome (HaCat [1]) | max response (KB-3-1) -2.68% | outcome (NIH3T3 [2]) | outcome (HACAT [3]) | outcome (NIH3T3 [4]) | Potency (C33A) | Potency (CAOV3) | outcome (CASKI) | Potency (Es-2) | Potency (HeLa) | Potency (Hek293T) | Potency (JEG-3) | Potency (OV90)

CC1(CO)CC(O)C2(C)CCC3(C)C(=CCC4C5(C=O)CCC(OC6OC(C(=O)O)C(O)C(O)C6OC6OC(C(=O)O)C(O)C(O)C6O)C(C)(C)C5CCC43C)C2C1 (stereo not given)
inactive: outcome (CRL-7250) | max response (HEK293) -10.9% | outcome (HaCat [1]) | outcome (KB-3-1) | outcome (NIH3T3 [2]) | outcome (HACAT [3]) inactive [at 9.27 µM] | outcome (NIH3T3 [4]) inactive [at 9.27 µM] | activity change, negative = cytotoxicity (C33A) 4.08% [at 11.6 µM] | activity change, negative = cytotoxicity (CAOV3) 8.53% [at 11.6 µM] | activity change, negative = cytotoxicity (CASKI) 5.93% [at 11.6 µM] | activity change, negative = cytotoxicity (Es-2) 3.36% [at 11.6 µM] | activity change, negative = cytotoxicity (HeLa) 7.21% [at 11.6 µM] | activity change, negative = cytotoxicity (Hek293T) -0.0914% [at 11.6 µM] | activity change, negative = cytotoxicity (JEG-3) 2.3% [at 11.6 µM] | activity change, negative = cytotoxicity (OV90) 0.842% [at 11.6 µM]

CC(=O)c1ccc(O[C@@H]2O[C@H](CO[C@@H]3OC[C@@H](O)[C@H](O)[C@H]3O)[C@@H](O)[C@H](O)[C@H]2O)cc1
inactive: outcome (CRL-7250) | max response (HEK293) -1.26% | outcome (HaCat [1]) | max response (KB-3-1) 4.67% | outcome (NIH3T3 [2]) | outcome (HACAT [3]) inactive [at 17.4 µM] | outcome (NIH3T3 [4]) inactive [at 17.4 µM] | Potency (C33A) | Potency (CAOV3) | outcome (CASKI) | Potency (Es-2) | Potency (HeLa) | Potency (Hek293T) | Potency (JEG-3) | Potency (OV90)

CC(=O)/C=C/C1(O)C(C)(C)CC(O)CC1(C)O (stereo not given)
inactive: max response (CRL-7250) -6.38% | max response (HEK293) -4.83% | outcome (HaCat [1]) | outcome (KB-3-1) | outcome (NIH3T3 [2]) | outcome (HACAT [3]) | outcome (NIH3T3 [4]) | Potency (C33A) | Potency (CAOV3) | outcome (CASKI) | Potency (Es-2) | Potency (HeLa) | Potency (Hek293T) | Potency (JEG-3) | Potency (OV90)

C=C1CC/C=C(/C(=O)O)CCC2C1CC2(C)C (stereo not given)
inactive: max response (CRL-7250) -2.67% | max response (HEK293) -4.76% | outcome (HaCat [1]) | max response (KB-3-1) 4.31% | outcome (NIH3T3 [2]) | outcome (HACAT [3]) | outcome (NIH3T3 [4]) | Potency (C33A) | Potency (CAOV3) | outcome (CASKI) | Potency (Es-2) | Potency (HeLa) | Potency (Hek293T) | Potency (JEG-3) | Potency (OV90)

C/C=C(\C)C(=O)OC[C@H]1O[C@H](O[C@H]2O[C@H](CO)[C@@H](O)[C@H](O)[C@H]2O[C@@H]2O[C@H](CO)[C@@H](O)[C@H](O)[C@H]2O)[C@H](O[C@@H]2O[C@H](CO)[C@@H](O)[C@H](O)[C@H]2O)[C@@H](O)[C@@H]1O
inactive: max response (CRL-7250) 0.965% | max response (HEK293) -1.76% | outcome (HaCat [1]) | outcome (KB-3-1) | outcome (NIH3T3 [2]) | outcome (HACAT [3]) inactive [at 17.4 µM] | outcome (NIH3T3 [4]) inactive [at 17.4 µM] | Potency (C33A) | Potency (CAOV3) | outcome (CASKI) | Potency (Es-2) | Potency (HeLa) | Potency (Hek293T) | Potency (JEG-3) | Potency (OV90)

NC(=O)[C@H](Cc1ccccc1)NC(=O)[C@H](CCCN=C(N)N)NC(=O)C12CC3CC(CC(C3)C1)C2
inactive: max response (CRL-7250) -2.98% | max response (HEK293) -11.4% | outcome (HaCat [1]) | outcome (KB-3-1) | outcome (NIH3T3 [2]) | outcome (HACAT [3]) inactive [at 9.27 µM] | outcome (NIH3T3 [4]) inactive [at 9.27 µM] | activity change, negative = cytotoxicity (C33A) 15.1% [at 11.6 µM] | activity change, negative = cytotoxicity (CAOV3) 15.6% [at 11.6 µM] | activity change, negative = cytotoxicity (CASKI) 5.13% [at 11.6 µM] | activity change, negative = cytotoxicity (Es-2) 7.15% [at 11.6 µM] | activity change, negative = cytotoxicity (HeLa) 9.3% [at 11.6 µM] | activity change, negative = cytotoxicity (Hek293T) 9.9% [at 11.6 µM] | activity change, negative = cytotoxicity (JEG-3) 17.3% [at 11.6 µM] | activity change, negative = cytotoxicity (OV90) -0.378% [at 11.6 µM]

NCCCCN(Cc1nc2ccccc2[nH]1)[C@H]1CCCc2cccnc21
inactive: max response (CRL-7250) -5.02% | max response (HEK293) -0.584% | outcome (HaCat [1]) | max response (KB-3-1) 1.94% | outcome (NIH3T3 [2]) | outcome (HACAT [3]) inactive [at 17.4 µM] | outcome (NIH3T3 [4]) inactive [at 17.4 µM] | Potency (C33A) | Potency (CAOV3) | outcome (CASKI) | Potency (Es-2) | Potency (HeLa) | Potency (Hek293T) | Potency (JEG-3) | Potency (OV90)

C=C[C@@]1(C)CCC2=C([C@H]1OC(C)=O)[C@H](OC(C)=O)CC1[C@](C)(C(=O)OC)CC[C@H](OC(C)=O)[C@]21C (stereo not given in full)
inactive: max response (CRL-7250) -6.44% | max response (HEK293) 0.95% | outcome (HaCat [1]) | outcome (KB-3-1) | outcome (NIH3T3 [2]) | outcome (HACAT [3]) inactive [at 17.4 µM] | outcome (NIH3T3 [4]) inactive [at 17.4 µM] | Potency (C33A) | Potency (CAOV3) | outcome (CASKI) | Potency (Es-2) | Potency (HeLa) | Potency (Hek293T) | Potency (JEG-3) | Potency (OV90)
